# According to PubChem BioAssay AID1159580 (chemical genetic matrix, 2015):
# Values joined by “and” are separate entries in the source; they are usually repeats but may differ in a detail not shown here. Equal values may be shown once. Out of some 5,500 compounds screened, about 2,000 (36%) were called active. Roughly 18% stayed inconclusive and do not appear here. Cut-off read from the data, not from the text of the source: active = normalized growth mostly below about 0.91 (no sharp cut-off); inconclusive = no clear call, values can overlap the other calls; inactive = mostly above about 0.92. Some of the results follow. The source holds several records for some structures; these can differ, active in one and inactive in another.
# Assay: chemical genetic growth profiling, strain panel (AID 1159580);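 note: tested at 20 µM; growth read once vehicle control cultures reached saturation at 30 °C; 1 = growth at the plate median or of vehicle wells; lower values mean less growth of the strain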
# Details: S. cerevisiae deletion strains, growth OD
compound,measurement,setting,value
Cc1cc2c(C(C)C)c(O)c(O)c(C=O)c2c(O)c1-c1c(C)cc2c(C(C)C)c(O)c(O)c(C=O)c2c1O,normalized growth,"locus YAL013W, strain DEP1, stronger effect = lower value",0.328 (active) and 0.919 (inactive)
same,normalized growth,"locus YAL021C, strain ccr4, stronger effect = lower value",0.423 (active) and 0.368 (active)
same,normalized growth,"locus YAL026C, strain drs2, stronger effect = lower value",0.446 (active) and 0.519 (active)
same,normalized growth,"locus YAL030W, strain snc1, stronger effect = lower value",0.842 (active) and 0.874 (active)
same,normalized growth,"locus YBL061C, strain skt5, stronger effect = lower value",0.762 (active) and 0.747 (active)
same,normalized growth,"locus YBR009C, strain hhf1, stronger effect = lower value",0.779 (active) and 0.854 (active)
same,normalized growth,"locus YBR021W, strain FUR4, stronger effect = lower value",0.953 (inactive) and 0.977 (inactive)
same,normalized growth,"locus YBR023C, strain chs3, stronger effect = lower value",0.715 (active) and 0.692 (active)
same,normalized growth,"locus YBR171W, strain sec66, stronger effect = lower value",0.862 (active) and 0.922 (inactive)
same,normalized growth,"locus YBR229C, strain ROT2, stronger effect = lower value",0.936 (inactive) and 0.948 (inactive)
same,normalized growth,"locus YBR231C, strain swc5, stronger effect = lower value",0.637 (active) and 0.64 (active)
same,normalized growth,"locus YBR279W, strain paf1, stronger effect = lower value",0.778 (active) and 0.751 (active)
same,normalized growth,"locus YCL011C, strain gbp2, stronger effect = lower value",0.819 (active) and 0.854 (active)
same,normalized growth,"locus YCL016C, strain dcc1, stronger effect = lower value",0.842 (active) and 0.831 (active)
same,normalized growth,"locus YCL029C, strain bik1, stronger effect = lower value",0.798 (active) and 0.939 (inactive)
same,normalized growth,"locus YCL061C, strain MRC1, stronger effect = lower value",0.845 (active)
same,normalized growth,"locus YCL069W, strain vba3, stronger effect = lower value",0.813 (active) and 0.879 (active)
same,normalized growth,"locus YCR088W, strain abp1, stronger effect = lower value",0.842 (active) and 0.919 (active)
same,normalized growth,"locus YDL005C, strain med2, stronger effect = lower value",0.971 (inactive)
same,normalized growth,"locus YDL035C, strain GPR1, stronger effect = lower value",0.662 (active) and 0.799 (active)
same,normalized growth,"locus YDL040C, strain nat1, stronger effect = lower value",0.943 (inactive) and 0.953 (inactive)
same,normalized growth,"locus YDL074C, strain BRE1, stronger effect = lower value",0.589 (active) and 0.751 (active)
same,normalized growth,"locus YDL101C, strain DUN1, stronger effect = lower value",0.742 (active) and 0.847 (active)
same,normalized growth,"locus YDL134C, strain PPH21, stronger effect = lower value",0.738 (active) and 0.848 (active)
same,normalized growth,"locus YDL185W, strain tfp1, stronger effect = lower value",0.926 (inactive) and 0.966 (inactive)
same,normalized growth,"locus YDL192W, strain arf1, stronger effect = lower value",0.689 (active) and 0.978 (inactive)
same,normalized growth,"locus YDR001C, strain nth1, stronger effect = lower value",0.881 (active) and 0.925 (inactive)
same,normalized growth,"locus YDR069C, strain doa4, stronger effect = lower value",0.53 (active) and 0.604 (active)
same,normalized growth,"locus YDR101C, strain arx1, stronger effect = lower value",0.849 (active) and 0.943 (inactive)
same,normalized growth,"locus YDR137W, strain rgp1, stronger effect = lower value",0.161 (active) and 0.167 (active)
same,normalized growth,"locus YDR150W, strain NUM1, stronger effect = lower value",0.785 (active) and 0.912 (inactive)
same,normalized growth,"locus YDR159W, strain sac3, stronger effect = lower value",0.653 (active) and 0.717 (active)
same,normalized growth,"locus YDR162C, strain NBP2, stronger effect = lower value",0.342 (active) and 0.819 (active)
same,normalized growth,"locus YDR195W, strain ref2",0.84 (active) and 0.864 (inactive)
same,normalized growth,"locus YDR297W, strain sur2, stronger effect = lower value",0.79 (active) and 0.863 (active)
same,normalized growth,"locus YDR318W, strain mcm21, stronger effect = lower value",0.847 (active) and 0.965 (inactive)
same,normalized growth,"locus YDR334W, strain swr1, stronger effect = lower value",0.477 (active) and 0.674 (active)
same,normalized growth,"locus YDR335W, strain msn5, stronger effect = lower value",0.677 (active) and 0.769 (active)
same,normalized growth,"locus YDR388W, stronger effect = lower value",0.793 (active) and 0.972 (inactive)
same,normalized growth,"locus YDR392W, strain spt3, stronger effect = lower value",0.56 (active) and 0.438 (active)
same,normalized growth,"locus YDR502C, strain sam2, stronger effect = lower value",0.769 (active) and 0.937 (inactive)
same,normalized growth,"locus YEL003W, strain gim4, stronger effect = lower value",0.761 (active) and 0.805 (active)
same,normalized growth,"locus YEL037C, strain rad23, stronger effect = lower value",0.786 (active) and 0.813 (active)
same,normalized growth,"locus YEL061C, strain CIN8 (second series), stronger effect = lower value",0.814 (active) and 0.916 (inactive)
same,normalized growth,"locus YEL061C, strain CIN8, stronger effect = lower value",0.777 (active) and 0.853 (active)
same,normalized growth,"locus YER015W, strain faa2, stronger effect = lower value",0.649 (active) and 0.698 (active)
same,normalized growth,"locus YER016W, strain bim1, stronger effect = lower value",0.849 (active) and 0.883 (active)
same,normalized growth,"locus YER110C, stronger effect = lower value",0.943 (inactive) and 1.02 (inactive)
same,normalized growth,"locus YER111C, strain swi4, stronger effect = lower value",0.456 (active) and 0.668 (active)
same,normalized growth,"locus YER155C, strain BEM2 (second series), stronger effect = lower value",0.674 (active) and 0.758 (active)
same,normalized growth,"locus YER155C, strain BEM2, stronger effect = lower value",0.865 (active) and 0.912 (active)
same,normalized growth,"locus YER167W, strain BCK2, stronger effect = lower value",0.83 (active) and 0.895 (active)
same,normalized growth,"locus YFR010W, strain ubp6, stronger effect = lower value",0.644 (active) and 0.732 (active)
same,normalized growth,"locus YGL078C, strain dbp3, stronger effect = lower value",0.976 (inactive) and 1.01 (inactive)
same,normalized growth,"locus YGL086W, strain mad1, stronger effect = lower value",0.937 (inactive)
same,normalized growth,"locus YGL167C, strain pmr1, stronger effect = lower value",0.868 (active) and 0.833 (active)
same,normalized growth,"locus YGL173C, strain kem1, stronger effect = lower value",0.564 (active) and 0.591 (active)
same,normalized growth,"locus YGL227W, strain vid30, stronger effect = lower value",0.953 (inactive) and 0.989 (inactive)
same,normalized growth,"locus YGL240W, strain doc1, stronger effect = lower value",0.892 (inactive) and 0.952 (inactive)
same,normalized growth,"locus YGL248W, strain PDE1, stronger effect = lower value",0.764 (active) and 0.805 (active)
same,normalized growth,"locus YGL253W, strain hxk2, stronger effect = lower value",0.629 (active) and 0.698 (active)
same,normalized growth,"locus YGR078C, strain PAC10, stronger effect = lower value",0.776 (active)
same,normalized growth,"locus YGR135W, strain pre9, stronger effect = lower value",0.821 (active) and 0.901 (inactive)
same,normalized growth,"locus YGR229C, strain SMI1, stronger effect = lower value",0.126 (active)
same,normalized growth,"locus YGR252W, strain gcn5, stronger effect = lower value",0.806 (inactive) and 0.95 (inactive)
same,normalized growth,"locus YHR013C, strain ard1, stronger effect = lower value",0.651 (active) and 0.608 (active)
same,normalized growth,"locus YHR027C, strain rpn1, stronger effect = lower value",0.56 (active) and 0.593 (active)
same,normalized growth,"locus YHR030C, strain SLT2, stronger effect = lower value",0.64 (active) and 0.992 (inactive) and 0.854 (active)
same,normalized growth,"locus YHR079C, strain IRE1 (second series), stronger effect = lower value",0.841 (active) and 0.953 (inactive)
same,normalized growth,"locus YHR079C, strain IRE1, stronger effect = lower value",1.01 (inactive)
same,normalized growth,"locus YHR094C, strain hxt1, stronger effect = lower value",0.979 (inactive) and 1 (inactive)
same,normalized growth,"locus YHR129C, strain ARP1, stronger effect = lower value",0.731 (active) and 0.811 (active)
same,normalized growth,"locus YHR142W, strain chs7, stronger effect = lower value",0.537 (active) and 0.619 (active)
same,normalized growth,"locus YHR200W, strain rpn10, stronger effect = lower value",0.876 (active) and 0.977 (inactive)
same,normalized growth,"locus YIL066C, strain RNR3, stronger effect = lower value",0.6 (active) and 0.744 (active)
same,normalized growth,"locus YIL073C, strain SPO22, stronger effect = lower value",0.421 (active) and 0.743 (inactive)
same,normalized growth,"locus YIL125W, strain kgd1, stronger effect = lower value",1.05 (inactive) and 0.996 (inactive)
same,normalized growth,"locus YIR030C, strain dcg1, stronger effect = lower value",0.89 (active) and 0.994 (inactive)
same,normalized growth,"locus YJL092W, strain hpr5, stronger effect = lower value",0.799 (active) and 0.852 (active)
same,normalized growth,"locus YJL095W, strain BCK1 (second series), stronger effect = lower value",0.644 (active) and 0.629 (active)
same,normalized growth,"locus YJL095W, strain BCK1, stronger effect = lower value",0.534 (active) and 0.961 (inactive) and 0.744 (active)
same,normalized growth,"locus YJL115W, strain asf1, stronger effect = lower value",0.794 (active) and 0.86 (active)
same,normalized growth,"locus YJL129C, strain trk1, stronger effect = lower value",0.897 (inactive) and 0.937 (inactive)
same,normalized growth,"locus YJL134W, strain LCB3, stronger effect = lower value",0.875 (active) and 0.934 (inactive)
same,normalized growth,"locus YJL154C, strain vps35, stronger effect = lower value",0.857 (active) and 0.853 (active)
same,normalized growth,"locus YJL164C, strain tpk1, stronger effect = lower value",0.774 (active) and 0.762 (active)
same,normalized growth,"locus YJL166W, strain qcr8, stronger effect = lower value",0.75 (active) and 0.82 (active)
same,normalized growth,"locus YJL168C, strain set2, stronger effect = lower value",0.935 (inactive) and 0.981 (inactive)
same,normalized growth,"locus YJL187C, strain SWE1 (second series), stronger effect = lower value",0.553 (active) and 0.71 (active)
same,normalized growth,"locus YJL187C, strain SWE1, stronger effect = lower value",0.804 (active)
same,normalized growth,"locus YJR043C, strain POL32, stronger effect = lower value",0.594 (active) and 0.749 (active)
